{
  "source": "PubChem BioAssay (NCATS)",
  "data": [
    {"assay": "High-throughput drug toxicity screening in the BPDCN cell line Gen2.2 (AID 1224824)", "conditions": "Gen2.2 BPDCN cells; at 45.8 µM (top of the series) unless noted", "excerpt": "Blastic plasmacytoid dendritic cell neoplasm (BPDCN) is a rare, aggressive and largely incurable hematologic malignancy originating from plasmacytoid dendritic cells (pDCs). Although an initial response to chemotherapy is common, BPDCN prognosis is extremely poor and most patients relapse with drug-resistant disease leading to a median overall survival of ~1 year after diagnosis. To explore novel potential therapeutic strategies in BPDCN, we performed a high-throughput drug toxicity screening in BPDCN cell liens, using of a library of 1,912 small molecules, enriched for compounds that are either approved or in early stages of development for cancer therapy.\nA total of 500 exponentially growing Gen2.2 cells were seeded per well in 5 uL of media (RPMI + Glutamine, without phenol red plus10% FBS and 1X Pen/Strep) into 1536-well solid white high base tissue culture treated Greiner One Bio Plates (789173-F), using a multidrop combi dispenser and a small sterile cassette. Compounds and controls totaling 23nL per well (negative control DMSO and positive control 9.2 uM Bortezomib-final) were immediately added to the plates using a 1536 head pin tool from Kalypsys. The plates were then covered with stainless steel gasket lids from Kalypsys and incubated for 48 hours at 37C under 95% relative humidity with 5% CO2. After 48 hours, the plates were removed and allowed to reach room temperature before 3 uL of Cell Titer Glo reagent (Promega) were added using an Aurora Flying Reagent Dispenser Bioraptor. The plates were then spun at 1000 rpms to remove bubbles and incubated for 15 minutes at room temperature before reading on a ViewLux using a luminescent filter with a 10 second exposure. The relative luciferase units were used to calculated percent activity using DMSO as 100% and Bortezomib as 0%.", "values": [
      {"smiles": "CC[N+](CC)(CC)CCOc1cccc(OCC[N+](CC)(CC)CC)c1OCC[N+](CC)(CC)CC", "cell viability, % of control (lower = more cytotoxic)": "124%"},
      {"smiles": "COc1ccccc1N1CCN(CC(O)COc2cccc3ccccc23)CC1", "note": "(stereo not given)", "cell viability, % of control (lower = more cytotoxic)": "156%"},
      {"smiles": "CCCNCC(O)COc1ccccc1C(=O)CCc1ccccc1", "note": "(stereo not given)", "cell viability, % of control (lower = more cytotoxic)": "6.23%"},
      {"smiles": "COC(=O)Nc1nc2ccc(C(=O)c3cccs3)cc2[nH]1", "cell viability, % of control (lower = more cytotoxic)": "19.7%"},
      {"smiles": "CCOC(=O)c1ncn2c1CN(C)C(=O)c1cc(F)ccc1-2", "cell viability, % of control (lower = more cytotoxic)": "100%"},
      {"smiles": "CCCCc1oc2ccccc2c1C(=O)c1cc(I)c(OCCN(CC)CC)c(I)c1", "cell viability, % of control (lower = more cytotoxic)": "84.7%"},
      {"smiles": "O=c1[nH]cc(F)c(=O)[nH]1", "cell viability, % of control (lower = more cytotoxic)": "118%"},
      {"smiles": "O=C1c2c(O)ccc(O)c2C(=O)c2c(NCCNCCO)ccc(NCCNCCO)c21", "cell viability, % of control (lower = more cytotoxic)": "6.11%"},
      {"smiles": "CN(C)CCOC(c1ccccc1)c1ccccc1", "cell viability, % of control (lower = more cytotoxic)": "136%"},
      {"smiles": "Clc1ccc2c(c1)C(N1CCNCC1)=Nc1ccccc1O2", "cell viability, % of control (lower = more cytotoxic)": "72.6%"},
      {"smiles": "O=C1N(c2ccccc2)c2ccccc2C1(Cc1ccncc1)Cc1ccncc1", "cell viability, % of control (lower = more cytotoxic)": "266%"},
      {"smiles": "CN(C)CCCN1c2ccccc2CCc2ccc(Cl)cc21", "cell viability, % of control (lower = more cytotoxic)": "29.4%"},
      {"smiles": "CS(=O)(=O)Nc1ccc([N+](=O)[O-])cc1Oc1ccccc1", "cell viability, % of control (lower = more cytotoxic)": "111%"},
      {"smiles": "CC(CCc1ccc(O)cc1)NCCc1ccc(O)c(O)c1", "note": "(stereo not given)", "cell viability, % of control (lower = more cytotoxic)": "5%"},
      {"smiles": "CNCCCC12CCC(c3ccccc31)c1ccccc12", "cell viability, % of control (lower = more cytotoxic)": "8.38%"},
      {"smiles": "CN(C)c1nc(N(C)C)nc(N(C)C)n1", "cell viability, % of control (lower = more cytotoxic)": "97.5%"},
      {"smiles": "CCOC(=O)Nc1ccc(NCc2ccc(F)cc2)nc1N", "cell viability, % of control (lower = more cytotoxic)": "166%"},
      {"smiles": "Clc1ccc(C(c2ccccc2Cl)C(Cl)Cl)cc1", "note": "(stereo not given)", "cell viability, % of control (lower = more cytotoxic)": "22.5%"},
      {"smiles": "O=C1Cc2cc(CCN3CCN(c4nsc5ccccc45)CC3)c(Cl)cc2N1", "cell viability, % of control (lower = more cytotoxic)": "199%"},
      {"smiles": "CCOC(=O)C(C)(C)Oc1ccc(Cl)cc1", "cell viability, % of control (lower = more cytotoxic)": "163%"},
      {"smiles": "CC12CC3CC(C)(C1)CC(N)(C3)C2", "cell viability, % of control (lower = more cytotoxic)": "26.5%"},
      {"smiles": "Cc1cnc(C(=O)NCCc2ccc(S(=O)(=O)NC(=O)NC3CCCCC3)cc2)cn1", "cell viability, % of control (lower = more cytotoxic)": "112%"},
      {"smiles": "COc1cc2nc(N3CCN(C(=O)C4COc5ccccc5O4)CC3)nc(N)c2cc1OC", "note": "(stereo not given)", "cell viability, % of control (lower = more cytotoxic)": "14.1%"},
      {"smiles": "CN1CCN(C2=Nc3cc(Cl)ccc3Nc3ccccc32)CC1", "cell viability, % of control (lower = more cytotoxic)": "121%"},
      {"smiles": "CN(Cc1cnc2nc(N)nc(N)c2n1)c1ccc(C(=O)N[C@@H](CCC(=O)O)C(=O)O)cc1", "cell viability, % of control (lower = more cytotoxic)": "70%"},
      {"smiles": "CN(C)CCC=C1c2ccccc2C=Cc2ccccc21", "cell viability, % of control (lower = more cytotoxic)": "41.3%"},
      {"smiles": "OCCN(CCO)c1nc(N2CCCCC2)c2nc(N(CCO)CCO)nc(N3CCCCC3)c2n1", "cell viability, % of control (lower = more cytotoxic)": "130%"},
      {"smiles": "Cc1cn([C@H]2C=C[C@@H](CO)O2)c(=O)[nH]c1=O", "cell viability, % of control (lower = more cytotoxic)": "82.4% [at 92.2 µM]"},
      {"smiles": "CC1COc2c(N3CCN(C)CC3)c(F)cc3c(=O)c(C(=O)O)cn1c23", "note": "(stereo not given)", "cell viability, % of control (lower = more cytotoxic)": "147%"},
      {"smiles": "O=c1c(O)c(-c2ccc(O)c(O)c2)oc2cc(O)cc(O)c12", "cell viability, % of control (lower = more cytotoxic)": "108%"},
      {"smiles": "CN(C)C(=N)N=C(N)N", "cell viability, % of control (lower = more cytotoxic)": "165%"},
      {"smiles": "COc1cc2nc(N3CCN(C(=O)c4ccco4)CC3)nc(N)c2cc1OC", "cell viability, % of control (lower = more cytotoxic)": "8.89%"},
      {"smiles": "O=c1c(-c2ccc(O)cc2)coc2cc(O)cc(O)c12", "cell viability, % of control (lower = more cytotoxic)": "55.3%"},
      {"smiles": "CC1(C)O[C@H]2CC(=O)OC[C@]23[C@H]2CC[C@@]4(C)[C@H](c5ccoc5)OC(=O)[C@H]5O[C@]54[C@]2(C)C(=O)C[C@@H]13", "cell viability, % of control (lower = more cytotoxic)": "131%"},
      {"smiles": "CC1(CN2CCC(n3c(=O)[nH]c4ccccc43)CC2)OCc2ccccc2-n2cccc21", "note": "(stereo not given)", "cell viability, % of control (lower = more cytotoxic)": "137%"},
      {"smiles": "CC(C)C(=O)Nc1ccc([N+](=O)[O-])c(C(F)(F)F)c1", "cell viability, % of control (lower = more cytotoxic)": "58%"},
      {"smiles": "O=C(c1ccc(F)cc1)C1CCN(CCn2c(=O)[nH]c3ccccc3c2=O)CC1", "cell viability, % of control (lower = more cytotoxic)": "216%"},
      {"smiles": "Cc1cc(C(C)(C)C)c(O)c(C)c1CC1=NCCN1", "cell viability, % of control (lower = more cytotoxic)": "97.9%"},
      {"smiles": "N[C@@H](Cc1c[nH]c2ccc(O)cc12)C(=O)O", "cell viability, % of control (lower = more cytotoxic)": "126%"},
      {"smiles": "Nc1nc2c(ncn2COC(CO)CO)c(=O)[nH]1", "cell viability, % of control (lower = more cytotoxic)": "5.03%"}
    ]}
  ]
}
